According to the supplement of paper PMC6555819:

Assays:
Assay in all cases: PBM binding z-score (relative to random genomic background probes); higher = stronger binding; sequences stand for … in GC…GCGATTGACAGCGTAGAATGAAGG
[1] = tested on: FXR:RXRa (NR concentration 270 nM, RXRa partner concentration 90 nM)
Summary of the method: (§1)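 On custom Agilent 4×180K arrays, double-stranded probes with 34-nt variable regions carried direct-repeat seeds, single-nucleotide variants, half-site ablations or random human genomic background. Ligand-free nuclear receptor dimers were applied for 1 h, and binding was read with antibodies against each partner (one per run). Binding z-scores come from regression-normalized fluorescence, with the random background probes as reference.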

[2] = tested on: LXRa:RXRa (NR concentration 270 nM, RXRa partner concentration 90 nM)
Summary of the method: as §1

[3] = tested on: LXRa homodimer (NR concentration 270 nM)
Summary of the method: as §1

[4] = tested on: LXRb:RXRa (NR concentration 270 nM, RXRa partner concentration 90 nM)
Summary of the method: as §1

[5] = tested on: LXRb homodimer (NR concentration 270 nM)
Summary of the method: as §1

[6] = tested on: PPARa:RXRa (NR concentration 270 nM, RXRa partner concentration 90 nM)
Summary of the method: as §1

[7] = tested on: PPARg:RXRa (NR concentration 180 nM, RXRa partner concentration 90 nM)
Summary of the method: as §1

[8] = tested on: PPARg:RXRa 270nM:90nM, anti-RXR (NR concentration 270 nM, RXRa partner concentration 90 nM)
Summary of the method: as §1

[9] = tested on: PPARg:RXRa 30nM:10nM, anti-RXR (NR concentration 30 nM, RXRa partner concentration 10 nM)
Summary of the method: as §1

[10] = tested on: PPARg:RXRa 90nM:30nM, anti-RXR (NR concentration 90 nM, RXRa partner concentration 30 nM)
Summary of the method: as §1

Sequence | PBM binding z-score [1] | PBM binding z-score [2] | PBM binding z-score [3] | PBM binding z-score [4] | PBM binding z-score [5] | PBM binding z-score [6] | PBM binding z-score [7] | PBM binding z-score [8] | PBM binding z-score [9] | PBM binding z-score [10]
ATCTCTAGGTAGCAAGTTCAGTGAAAGAGAGGAC | 0.337 | 0.333 | 0.238 | 0.0819 | 0.153 | 0.475 | 0.327 | 0.887 | 0.0265 | 0.756
AACTCTAGGTAAGACTCAGTTCAGTGAAGAACGC | -0.314 | -0.0738 | 0.141 | -0.191 | -0.311 | 0.00216 | 0.00417 | -0.304 | -0.237 | -0.258
CTCGAAAGGTCGGTTCAGGTGAGTATACGGATAA | 2.48 | 1.92 | 0.307 | 1.74 | 0.00585 | 2.86 | 0.546 | 1.36 | 0.0497 | 0.769
TCTCGGAGGACACGAAAGGTCAGAGGTCGACATC | 3.84 | 4.45 | 3.58 | 4.14 | 0.107 | 4.5 | 3.27 | 4.29 | 3.24 | 3.74
TCTCGGAGGGCACGAAAGGTCAGAGCTCGACATC | 4.52 | 6.49 | 2.82 | 4.29 | -0.405 | 4.24 | 2.69 | 3.93 | 2.36 | 3.06
CGTCAAAGTTCAATTAAGGTAACGTAAAGCACGC | 6.45 | 5.3 | 3.51 | 3.7 | 2.06 | 4.58 | 4.09 | 4.67 | 1.7 | 3.44
CCTTACGGGTCACGAGGTTATCGCACGACGAGCG | 6.89 | 4.91 | 0.648 | 4.02 | 0.0453 | 5.78 | 7.31 | 6.79 | 3.29 | 5.64
CCTACTGGGCCATCCAGAGGTCATTGATCATATG | 2.46 | 4.37 | 6.73 | 3.84 | 0.613 | 4.07 | 2.72 | 3.35 | 0.809 | 2.2
ATCGAAAGGACGTGAGGTGAGTATACAGAAAGGC | -0.29 | -0.461 | -0.29 | -0.468 | -0.162 | -0.116 | 0.724 | -0.318 | 0.185 | -0.252
CGAACTAGGTCATTCACAGGACAGTGAATAGTAA | 4.72 | 3.19 | 0.593 | 2.48 | 0.493 | 4.67 | 7.34 | 6.26 | 3.72 | 5.9
CCTGCTAGGTCATAGTCAGCTAATCTACAGTATG | 3.02 | 2.11 | 0.646 | 1.7 | 0.153 | 3.12 | 1.77 | 2.14 | 0.394 | 1.32
CATACAGGGTCAGCTAGGCCAGAGCAGGGACGGC | 4.49 | 3.07 | -0.271 | 2.11 | 0.561 | 4.35 | 3.33 | 3.05 | 0.789 | 1.85
TGTCATAGTTCAAAGGTAACGTAAGTATCCACAC | 4.03 | 4.22 | 1.04 | 2.89 | 0.786 | 4.17 | 5.59 | 5.56 | 2.89 | 4.8
CGTCCAAGGTCAATGCTAGGTCAGTGACAGCATT | 6.74 | 5.78 | 2.73 | 4.19 | 1.14 | 5.31 | 4.11 | 4.64 | 1.38 | 3.44
GCATATAGGTAATACAACGTGAAAGTCCGATTGT | -0.622 | -0.502 | -0.205 | -0.638 | -0.368 | 0.333 | 1.02 | 0.49 | 0.28 | 0.431
TCTAGCAGGCCGGAGGGTCACTCAAGAGGTACGG | 0.786 | 0.705 | -0.517 | 0.729 | -1.11 | 1.69 | 0.508 | 1.34 | 1.19 | 1.2
TCTCCTAGGTCAACGATGGTCAGCTAATCTGCTA | 4.13 | 3.59 | 0.622 | 2.49 | 0.781 | 3.76 | 2.68 | 3.76 | 3.64 | 3.51
TCTGCTAGGTCAACGAAGGTCAGCTAATCTGCTA | 4.67 | 5.5 | 2.58 | 3.81 | 0.162 | 4.32 | 3.83 | 4.05 | 2.3 | 3.7
ATCTCAAGGTAAAAGTTCAGTGAATCCCGAGGAT | 1.18 | 1.66 | 1.12 | 0.879 | 0.539 | 3.08 | 3.54 | 4.49 | 2.83 | 4.24
AATAAAGGGTCACTAGGCCAGAGTAGGTACGAAT | 6.74 | 5.35 | 1.44 | 4.42 | 1.27 | 6.36 | 8.19 | 6.96 | 3.48 | 6.22
GCTGCTAGGTCAACTCATGGTCAGCTAAAGCTCG | 4.3 | 2.9 | 0.227 | 2.29 | 0.577 | 3.73 | 2.73 | 3.12 | 0.277 | 1.79
GCTAGTTGGTCAGTAAAAGGTCACAAACCGGTCG | 3.06 | 3.78 | 3.4 | 3.99 | 0.763 | 4.53 | 2.59 | 4.01 | 2.23 | 3.46
GCTATTAGTTGAAAGGGCAAACGAATGATTCTCG | 0.733 | 0.93 | 0.494 | 1.13 | -0.0679 | 2.7 | 2.92 | 4.48 | 2.73 | 4.34
TCTTGTATATCAATAGAGGTTAAGAAAGTGCGCT | 0.889 | 3.66 | 0.646 | 1.74 | 0.472 | 1.77 | 0.559 | 1.69 | 3.02 | 2.45
